Records with an inconclusive call do not appear. Where a call stands in place of a potency, no number is given. A number with no mark means an inactive call. The source made the active and inactive calls. The call rests on the fitted dose curve; in most records, active means well fitted curve in the direction sought with a large enough effect; inconclusive means small, poorly fitted or top-dose-only effect, or another doubt; inactive means no such curve, though single readings can be large; an effect the other way counts as inactive or inconclusive.
Each molecule was assayed against Aldehyde dehydrogenase, mitochondrial (Homo sapiens) (UniProt P05091) (assay: qHTS for Inhibitors of the Aldehyde Dehydrogenase Family (ALDH2) Primary screen (AID 2061308; further: nearly all actives have a fitted effect of over 55% in size)). Conditions: ALDH2 enzyme inhibition qHTS, 1536-well; series mostly up to 56 µM.
In the case of `C[C@H]1[C@H](C)CC[C@]2(C(=O)O[C@@H]3O[C@H](CO)[C@@H](O)[C@H](O)[C@H]3O)CC[C@]3(C(=O)O)C(=CCC4[C@@]5(C)CC[C@H](O[C@@H]6O[C@H](CO)[C@@H](O)[C@H](O)[C@H]6O)C(C)(C)C5CC[C@]43C)[C@H]12` (some centres not stated), the Potency is reported as “inactive”.
`N[C@H]1C[C@H]1c1ccc(-c2cccc(O)c2)cc1` was tested, and the Potency was “inactive”.
`COC(=O)c1cc(Br)cnc1N1CCC(NC2CCCCC2)C(O)C1` (configuration not stated) was tested, and the Potency was “inactive”.
`CC1OC(O[C@@H]2[C@@H](O)[C@H](OC(=O)[C@]34CCC(C)(C)C[C@H]3C3=CCC5[C@@]6(C)CC[C@H](O[C@@H]7O[C@H](C(=O)O)[C@@H](O)[C@H](O[C@@H]8OC[C@@H](O)[C@H](O)[C@H]8O)[C@H]7O[C@@H]7O[C@H](CO)[C@H](O)[C@H](O)[C@H]7O)[C@@](C)(C=O)C6CC[C@@]5(C)[C@]3(C)C[C@H]4O)O[C@H](C)[C@@H]2OC2OC(C)C(OC3OCC(O)C(O)C3O)C(O)C2O)C(O)C(O)C1O` (some centres not stated) gave an activity change, negative = inhibition of 9.81% [at 11.2 µM].
`COc1ccc(CN2C(=O)C(=O)c3cc(S(=O)(=O)N4CCC[C@H]4COc4cccnc4)ccc32)cc1` was tested, and the Potency was “inactive”.
For `NC(N)=NC(=O)c1cnn(-c2cccc3ncccc23)c1C1CC1`, the Potency was “inactive”.
`CC12CC34CC(O)C5C(CO)(CO)CC(=O)CC5(C)C3CC1C2C4` (configuration not stated) was tested, and the Potency was “inactive”.
`C/C1=C\C[C@]2(C)C(=O)C(O)=C([C@H](C)CO)[C@H]2C/C=C(\C)[C@@H](O)CC/C(C)=C/CC1` was tested, and the Potency was “inactive”.
In the case of `COC(=O)C1=CO[C@@H](O[C@@H]2O[C@H](CO)[C@@H](O)[C@H](O)[C@H]2O)/C(=C\CO)[C@@H]1CC(=O)OCCc1ccc(O)cc1`, the Potency is reported as “inactive”.
In the case of `C[C@@H]1C[C@H]2O[C@@]3(O[C@@H]2C(C)(C)O)C(O)[C@@]2(C)C4CCC5C(C)(C)[C@@H](O[C@H]6OC[C@H](O)[C@@H](O)[C@@H]6O)CC[C@@]56C[C@@]46CC[C@]2(C)C13` (some centres not stated), the Potency is reported as “inactive”.
In the case of `CC(=O)OC1C(OC(=O)c2ccccc2)C2C(C)(C)CC(=O)CC2(C)C23CCC(C)(C2)C(O)CC13` (configuration not stated), the Potency is reported as “inactive”.
With `CC1(C)C2CC[C@]3(C)C(C(=O)C=C4[C@H]5C[C@@](C)(C(=O)O)CC[C@]5(C)CC[C@]43C)[C@@]2(C)CC[C@@H]1O` (some centres not stated) the Potency was “inactive”.
`CC(C)CC(=O)OC[C@H]1O[C@@](COC(=O)CC(C)C)(O[C@H]2O[C@H](CO)[C@@H](O)[C@H](O)[C@H]2OC(=O)CC(C)C)[C@@H](OC(=O)CC(C)C)[C@@H]1O` was tested, and the Potency was “inactive”.
In the case of `CC(=O)OC[C@]12[C@H](OC(C)=O)C(=O)[C@@H]3[C@@H](O)[C@@]14O[C@@]3(C)COC(=O)c1cccnc1[C@@H](C)[C@H](C)C(=O)O[C@@H]([C@H](O)[C@@H]2OC(C)=O)[C@]4(C)O`, the Potency is reported as “inactive”.
`CC1=COC(OC2OC(CO)C(O)C(O)C2O)C2C(CO)CC(OC(=O)/C=C/c3ccc(O)cc3)C12` (configuration not stated) was tested, and the Potency was “inactive”.
With `CC1(C)CC[C@]2(C(=O)O[C@@H]3O[C@H](CO)[C@@H](O)[C@H](O)[C@H]3O)CC[C@]3(C)C(=CCC4[C@@]5(C)C[C@@H](O)[C@H](O)[C@](C)(C=O)C5CC[C@]43C)[C@@H]2[C@@H]1O` (some centres not stated) the Potency was “inactive”.
With `COc1c2ccoc2cc2oc(CO[C@@H]3O[C@H](CO)[C@@H](O)[C@H](O)[C@H]3O)cc(=O)c12` the Potency was “inactive”.
`COc1cc2c(cc1OC)CC(=O)N(CCCNC[C@H]1Cc3cc(OC)c(OC)cc31)CC2` was tested, and the Potency was “inactive”.
With `Cc1ccc(C(C)C)c(O[C@@H]2O[C@H](CO)[C@@H](O)[C@H](O)[C@H]2O)c1` the Potency was “inactive”.
In the case of `CCOc1nc2cccc(C(=O)O)c2n1Cc1ccc(-c2ccccc2-c2nn[nH]n2)cc1`, the Potency is reported as “inactive”.
For `COc1c(O[C@@H]2O[C@H](CO)[C@@H](O)[C@H](O)[C@H]2O)c(CCC(=O)O)cc2ccoc12`, the Potency was “inactive”.
`COC(=O)C(Cc1ccccc1)NC(=O)c1ccccc1` (configuration not stated) was tested, and the Potency was “inactive”.
With `C=CC1(C)C=C2C(=O)OC(=O)C3=C(CCCC3(C)C)C2(O)CC1` (configuration not stated) the Potency was “inactive”.
`COC1(CC(C)C)NC(=O)C(O)(Cc2ccccc2)NC1=O` (configuration not stated) was tested, and the Potency was “inactive”.
With `Cc1cc(CNC(=O)c2cc(C(=O)NCc3ccc(F)c(C)c3)ncn2)ccc1F` the Potency was “inactive”.
In the case of `CC1(C)CCCC2(C)C3=C(C(=O)OC3O)C(O)CC12` (configuration not stated), the Potency is reported as “inactive”.
For `CC1=C(CO)CC(C(C)C2CCC3C4CC=C5CC(OC6OC(COC7OC(CO)C(O)C(O)C7O)C(O)C(O)C6O)CC(O)C5(C)C4CCC23C)OC1=O` (configuration not stated), the Potency was “inactive”.
In the case of `COc1ccc(C(O)C(C)OC2OC(CO)C(O)C(O)C2O)cc1` (configuration not stated), the Potency is reported as “inactive”.
In the case of `C=C1CCC2C(C)(C(=O)O)CCCC2(C)C1CCC(C)CC(=O)O` (configuration not stated), the Potency is reported as “inactive”.
`C[C@]12CCC[C@](C)(C(=O)O)C1CCC13CC(CO)C(CCC12)C3` (some centres not stated) was tested, and the Potency was “inactive”.
`CCCCC1CCN(CCCC(=O)c2ccccc2C)CC1` was tested, and the Potency was “inactive”.

These molecules were tested against Retinaldehyde dehydrogenase 3 (Homo sapiens) (UniProt P47895) (assay: qHTS for Inhibitors of the Aldehyde Dehydrogenase Family (ALDH1A3) Primary screen (AID 2061315)). Conditions: ALDH inhibition qHTS; series mostly up to 56 µM.
`C=C1CC[C@@]2(OC1)O[C@H]1CC3[C@@H]4CC=C5C[C@@H](O)C[C@@H](O[C@@H]6OC[C@H](O)[C@H](O)[C@H]6O[C@@H]6O[C@@H](C)[C@H](O)[C@@H](O)[C@H]6O)[C@]5(C)C4CC[C@]3(C)[C@H]1[C@@H]2C` (some centres not stated) was tested, and the Potency was “inactive”.
For `Cn1c(=O)n(-c2ccc(C(C)(C)C#N)cc2)c2c3cc(C#Cc4cccnc4)ccc3ncc21`, the Potency was “inactive”.
For `C/C=C(\C)C(=O)O[C@H]1[C@@H](O[C@]2(COC(=O)CC(C)C)O[C@H](COC(=O)C(C)CC)[C@@H](OC(C)=O)[C@@H]2O)O[C@H](COC(C)=O)[C@@H](O)[C@@H]1O` (some centres not stated), the Potency was “inactive”.
In the case of `CCCCCOc1ccc(C2SC(=O)NC2=O)cc1OCC` (configuration not stated), the Potency is reported as “inactive”.
In the case of `C=C1CC/C=C(/C(=O)O)CCC2C1CC2(C)C` (configuration not stated), the Potency is reported as “inactive”.
In the case of `C=CC(C)(C)c1[nH]c2ccccc2c1C[C@@H]1NC(=O)[C@H](Cc2c[nH]c3ccccc23)NC1=O`, the Potency is reported as “inactive”.
`CC(C)CC1(C(=O)OCc2ccc(O[C@@H]3O[C@H](CO)[C@@H](O)[C@H](O)[C@H]3O)cc2)CC(=O)OC(C(=O)O)CC(=O)OCC2OC(O1)C(OC(=O)/C=C/c1ccc(O)cc1)C(O)C2O` (some centres not stated) was tested, and the Potency was “inactive”.
`COc1ccc(/C=C/C(=O)O[C@@H]2[C@@H](O)[C@H](C)O[C@@H](OC3C4C=COC(O[C@@H]5O[C@H](CO)[C@@H](O)[C@H](O)[C@H]5O)C4C4(CO)OC34)[C@@H]2O)cc1OC` (some centres not stated) was tested, and the Potency was “inactive”.
`CC(C)CC(=O)OC[C@H]1O[C@@](COC(=O)CC(C)C)(O[C@H]2O[C@H](CO)[C@@H](O)[C@H](O)[C@H]2O)[C@@H](OC(=O)CC(C)C)[C@@H]1OC(=O)CC(C)C` was tested, and the Potency was “inactive”.
`C[C@H]1[C@H](C)CC[C@]2(C(=O)O[C@@H]3O[C@H](CO)[C@@H](O)[C@H](O)[C@H]3O)CC[C@]3(C(=O)O)C(=CCC4[C@@]5(C)CC[C@H](O[C@@H]6O[C@H](CO)[C@@H](O)[C@H](O)[C@H]6O)C(C)(C)C5CC[C@]43C)[C@H]12` (some centres not stated) was tested, and the Potency was “inactive”.
In the case of `N[C@H]1C[C@H]1c1ccc(-c2cccc(O)c2)cc1`, the Potency is reported as “inactive”.
With `COC(=O)c1cc(Br)cnc1N1CCC(NC2CCCCC2)C(O)C1` (configuration not stated) the Potency was “inactive”.
With `CC1OC(O[C@@H]2[C@@H](O)[C@H](OC(=O)[C@]34CCC(C)(C)C[C@H]3C3=CCC5[C@@]6(C)CC[C@H](O[C@@H]7O[C@H](C(=O)O)[C@@H](O)[C@H](O[C@@H]8OC[C@@H](O)[C@H](O)[C@H]8O)[C@H]7O[C@@H]7O[C@H](CO)[C@H](O)[C@H](O)[C@H]7O)[C@@](C)(C=O)C6CC[C@@]5(C)[C@]3(C)C[C@H]4O)O[C@H](C)[C@@H]2OC2OC(C)C(OC3OCC(O)C(O)C3O)C(O)C2O)C(O)C(O)C1O` (some centres not stated) the activity change, negative = inhibition was 5.21% [at 11.2 µM].
For `COc1ccc(CN2C(=O)C(=O)c3cc(S(=O)(=O)N4CCC[C@H]4COc4cccnc4)ccc32)cc1`, the Potency was “inactive”.
`NC(N)=NC(=O)c1cnn(-c2cccc3ncccc23)c1C1CC1` was tested, and the Potency was “inactive”.
`CC12CC34CC(O)C5C(CO)(CO)CC(=O)CC5(C)C3CC1C2C4` (configuration not stated) was tested, and the Potency was “inactive”.
For `C/C1=C\C[C@]2(C)C(=O)C(O)=C([C@H](C)CO)[C@H]2C/C=C(\C)[C@@H](O)CC/C(C)=C/CC1`, the Potency was “inactive”.
For `COC(=O)C1=CO[C@@H](O[C@@H]2O[C@H](CO)[C@@H](O)[C@H](O)[C@H]2O)/C(=C\CO)[C@@H]1CC(=O)OCCc1ccc(O)cc1`, the Potency was “inactive”.
For `C[C@@H]1C[C@H]2O[C@@]3(O[C@@H]2C(C)(C)O)C(O)[C@@]2(C)C4CCC5C(C)(C)[C@@H](O[C@H]6OC[C@H](O)[C@@H](O)[C@@H]6O)CC[C@@]56C[C@@]46CC[C@]2(C)C13` (some centres not stated), the Potency was “inactive”.
`CC(=O)OC1C(OC(=O)c2ccccc2)C2C(C)(C)CC(=O)CC2(C)C23CCC(C)(C2)C(O)CC13` (configuration not stated) was tested, and the Potency was “inactive”.
In the case of `CC1(C)C2CC[C@]3(C)C(C(=O)C=C4[C@H]5C[C@@](C)(C(=O)O)CC[C@]5(C)CC[C@]43C)[C@@]2(C)CC[C@@H]1O` (some centres not stated), the Potency is reported as “inactive”.
For `CC(C)CC(=O)OC[C@H]1O[C@@](COC(=O)CC(C)C)(O[C@H]2O[C@H](CO)[C@@H](O)[C@H](O)[C@H]2OC(=O)CC(C)C)[C@@H](OC(=O)CC(C)C)[C@@H]1O`, the Potency was “inactive”.
In the case of `CC(=O)OC[C@]12[C@H](OC(C)=O)C(=O)[C@@H]3[C@@H](O)[C@@]14O[C@@]3(C)COC(=O)c1cccnc1[C@@H](C)[C@H](C)C(=O)O[C@@H]([C@H](O)[C@@H]2OC(C)=O)[C@]4(C)O`, the Potency is reported as “inactive”.
`CC1=COC(OC2OC(CO)C(O)C(O)C2O)C2C(CO)CC(OC(=O)/C=C/c3ccc(O)cc3)C12` (configuration not stated) was tested, and the Potency was “inactive”.
For `CC1(C)CC[C@]2(C(=O)O[C@@H]3O[C@H](CO)[C@@H](O)[C@H](O)[C@H]3O)CC[C@]3(C)C(=CCC4[C@@]5(C)C[C@@H](O)[C@H](O)[C@](C)(C=O)C5CC[C@]43C)[C@@H]2[C@@H]1O` (some centres not stated), the Potency was “inactive”.
For `COc1c2ccoc2cc2oc(CO[C@@H]3O[C@H](CO)[C@@H](O)[C@H](O)[C@H]3O)cc(=O)c12`, the Potency was “inactive”.

Reference: PubChem BioAssay (NCATS)
